Experiment [1] addresses Lysosomal acid glucosylceramidase (Homo sapiens) (UniProt P04062). In words: Glucocerebrosidase-p2 (AID 348; in the data active = potency below about 10 µM; also: potency is read from the fitted curve at half-maximal effect). The settings on record: purified GBA, blue fluorogenic substrate, 40 min. The method in brief:
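Normal human glucocerebrosidase (0.2 nM) with blue fluorogenic substrate (80 uM final) in citrate/phosphate pH 5.9 with 10mM sodium taurocholate, 0.01% tween-20; 40 min RT, NaOH/glycine stop; fluorescence Ex 365/Em 440; AC50 from a titration from 0.6 nM upwards.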

Experiment [2] has as its target Cytochrome P450 1A2 (Homo sapiens) (UniProt P05177). In words: p450-cyp1a2 (AID 410; calls by dose curve; also: potency is read from the fitted curve at half-maximal effect). The settings on record: recombinant CYP1A2, luciferin-ME demethylation, luminescence; series mostly up to 57 µM. The gist of the method:
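O-Demethylation of luciferin 6' methyl ether by human CYP1A2 is monitored as luciferase luminescence. Substrate sits at Km (100uM); enzyme is 20nM. Values are scaled to 57 uM furafylline as maximal inhibition.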

In experiment [3] the target is Glucocorticoid receptor (Homo sapiens) (UniProt P04150). In words: GR-GFP Redistribution (AID 450;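 active = compounds whose dose series gives a full or clear partial fitted curve of increased nuclear translocation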; also: potency is read from the fitted curve at half-maximal effect). The settings on record: U2OS GR-GFP nuclear translocation, laser cytometry, 2 h.
Experiment [4] shares this target. In words: GR-EFC Redistribution (AID 451; calls by dose curve; also: potency is read from the fitted curve at half-maximal effect). The conditions noted are these: CHO-K1 GR-EFC translocation, beta-gal luminescence, 2 h. The gist of the method: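 CHO-K1 cells expressing nuclear EA and GR-ED fragments of b-gal; compounds titrated up to 46 uM final, 2 h at 37 C. GR nuclear translocation read as complemented b-gal luminescence after 1 h RT detection.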

In experiment [5] the target is Mitogen-activated protein kinase 10 (Mus musculus) (UniProt Q61831). Briefly: JNK3 AlphaScreen Assay (AID 530; active = well fitted curve in either direction with a large enough effect, not every such curve was filed as active;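 also: kinase came from lysate of stimulated human HepG2 cells; signal reports phosphorylation of biotinylated GST-cJun 1-79 at Ser73 with 10 µM ATP; % is scaled to controls: 0 for no effect and ±100 for the full control effect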). The settings on record: JNK3 lysate, c-Jun phosphorylation; series mostly up to 57.1 µM. The method in brief: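 Activity was read by AlphaScreen after JNK3-containing HepG2 lysate (cytokine pre-activated) phosphorylated biotinylated GST-cJun with 10 uM ATP at room temperature. Phospho-Ser73 cJun antibody with Protein-A acceptor beads provided detection.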
Background: Bead proximity is the source of the signal in Alpha formats.

In experiment [6] the target is 3',5'-cyclic-AMP phosphodiesterase 4B (Homo sapiens) (UniProt Q07343). Briefly: qHTS Assay for Inhibitors of PDE-IV (AID 607; active = well fitted activation curve with a large enough effect in the main read-out, with a control signal flat, not every such curve was filed as active; also: % of control where 0% means no effect). The settings on record: HEK293 ACTOne CNG channel cells, membrane potential fluorescence; series mostly up to 22.9 µM. The gist of the method: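 ACTOne HEK293 cells carry a modified cAMP-gated CNG channel and express endogenous PDE4; plated 1000 cells/well, compounds up to 22.9 uM final. Membrane-potential dye fluorescence (ex 535/em 590) was read; parental cells received 10 uM forskolin + 100 uM RO 20-1724.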
(In general: In qHTS, concentration-response curves come from the screen itself.)

For experiment [7], the target named is Cytochrome P450 3A4 (Homo sapiens) (UniProt P08684). In words: qHTS Assay for Activators of Cytochrome P450 3A4 (AID 885). Also: nearly all actives have a fitted effect of over 65% in size. The settings on record: recombinant CYP3A4, Luciferin-PPXE luminescence, 60 min; series mostly up to 57.1 µM. The gist of the method:
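CYP3A4 activity: Luciferin-PPXE O-dealkylation, 25uM substrate, 200mM KPO4, RT throughout. Read-out is luciferase luminescence; higher values reflect activation.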

A short description of experiment [8]: Counterscreen qHTS for small molecule stabilizers of the endoplasmic reticulum resident proteome: GLuc-NoTag assay (AID 1508627).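 Also: 0% = thapsigargin alone and -100% = DMSO vehicle control.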 The settings on record: Gaussia luciferase NoTag secretion counterscreen, luminescence, thapsigargin 100 nM for final 4 h; series mostly up to 76.4 µM. The method in brief: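 Counterscreen line: SH-SY5Y-GLuc-NoTag. Seed, 5 h; compound, 19 h; thapsigargin 100 nM, 4 h; 37C/5% CO2. Readout: secreted GLuc luminescence, coelenterazine 0.07x final, no lysis.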

Experiment [9] in a line: Confirmatory qHTS for small molecule stabilizers of the endoplasmic reticulum resident proteome: Secreted ER Calcium Modulated Protein (SERCaMP) assay (AID 1508628). Also: nearly all actives have a fitted effect of over 40% in size. Also: potency is read from the fitted curve at half-maximal effect. The conditions noted are these: SERCaMP secreted luciferase ER calcium/proteostasis reporter; series mostly up to 76.3 µM. The gist of the method: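 Reporter secretion upon ER calcium depletion (100 nM thapsigargin, 4 h, 37C) is measured as medium luminescence with coelenterazine, after 16 h compound pretreatment of SH-SY5Y-GLuc-SERCaMP cells; primary at three concentrations up to 38.3 uM, follow-up at 11 (up to 76.6 uM).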

A short description of experiment [10]: AP1 Signaling Pathway (AID 357; active = well fitted curve in either direction with a large enough effect, not every such curve was filed as active;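 also: ME-180 reporter cells stimulated with EGF at its EC50 level; % is scaled to controls: 0 for no effect and ±100 for the full control effect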). The settings on record: ME-180 AP-1-bla reporter, EGF-induced, beta-lactamase ratio, 5 h; at 7.69 µM (top of the series) unless noted. The method in brief: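 Titration-series screen for positive or negative modulators of EC50 EGF-induced signaling in ME-180 cells carrying an AP-1-driven beta-lactamase reporter. After 5 hours at 37 degrees Celsius, CCF4 460nm/530nm emission ratio gave %Activity; AC50 values derived.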

Experiment [11] in a line: NFAT Signaling Pathway (AID 444; active = well fitted curve in either direction with a large enough effect, not every such curve was filed as active;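 also: carbachol stimulus at about its EC50 of 1 µM final; % is scaled to controls: 0 for no effect and ±100 for the full control effect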). The conditions noted are these: Jurkat NFAT-bla M1, carbachol, beta-lactamase ratio, 5 h; at 7.69 µM (top of the series) unless noted. The method in brief:
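Jurkat cells with NFAT-driven β-lactamase reporter and co-expressed M1 receptor, stimulated with carbachol (final 1 uM, ~EC50), compound titration, 5 h at 37 °C. CCF4 loaded 1 h at RT; 460/530 nm ratio gave %activity and AC50.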

Experiment [12] in a line: Stat Signaling Pathway (AID 446; active = well fitted curve in either direction with a large enough effect, not every such curve was filed as active;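 also: ME-180 cervical cancer cells given 40 pM IL-6 alongside compound; SIE-controlled beta-lactamase reporter measured as 460/530 nm FRET emission ratio; % is scaled to controls: 0 for no effect and ±100 for the full control effect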). The settings on record: ME-180 SIE beta-lactamase reporter, IL-6 stimulated, 5 h; at 7.69 µM (top of the series) unless noted. The gist of the method:
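Compound effects on IL-6-induced STAT reporter activity were measured in ME-180 cells. After overnight culture, cells were co-treated with 40 pM IL-6 for 5 hrs before beta-lactamase substrate loading at room temperature.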

The target in experiment [13] is Cytochrome P450 3A4 (Homo sapiens) (UniProt P08684). In words: qHTS Assay for Inhibitors and Substrates of Cytochrome P450 3A4 (AID 884). Also: potency is read from the fitted curve at half-maximal effect; nearly all actives have a fitted effect of over 50% in size. The settings on record: recombinant CYP3A4, Luciferin-PPXE luminescence; series mostly up to 57.1 µM. The method in brief: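 Luminescent readout of luciferin produced by CYP3A4 (20 nM) dealkylation of Luciferin-PPXE, 25 uM (its KM). NADPH-driven reaction ran 60 min at RT after 10 min compound preincubation; data scaled to 57 uM ketoconazole as 100% inhibition.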

Experiment [14] in a line: qHTS Assay for Lipid Storage Modulators (AID 1519; calls by dose curve). The conditions noted are these: Drosophila S3 cells, BODIPY lipid droplet/cell ratio, laser cytometry, cells loaded with oleic acid; for activity change, negative = inhibition: at 57.5 µM (top of the series). The method in brief:
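Cells seeded at 5,000 per well were treated with compounds over a concentration series and loaded with oleic acid (400 uM, as added). Lipid droplet fluorescence (488 nm excitation, 500-530 nm channel) was read by laser-scanning cytometry and normalized to 20 uM Triacsin C.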

Experiment [15] has as its target Dual specificity protein kinase CLK4 (Homo sapiens) (UniProt Q9HAZ1). In words: qHTS Assay for Inhibitors of CDC-like Kinase 4 (Kinase-Glo Assay) (AID 1770). Also: % is scaled to controls: 0 for no effect and ±100 for the full control effect; nearly all actives have a fitted effect of over 65% in size. The settings on record: recombinant Clk4, Kinase-Glo ATP depletion luminescence; series mostly up to 66.7 µM. The gist of the method: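 Luminescent ATP-depletion read-out (Kinase-Glo) after 4.5 h room-temperature reaction of Clk4 (25 nM final) with RS peptide (100 uM) and ATP (1 uM), pH 7.5 Tris buffer with MgCl2 and DTT.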

For experiment [16] the target is unchanged. Briefly: qHTS Assay for Inhibitors of CDC-like Kinase 4 (ADP-FP Assay) (AID 1795).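 Also: recombinant human CLK4 phosphorylating RS repeat peptide at 1 µM ATP; % is scaled to controls: 0 for no effect and ±100 for the full control effect; nearly all actives have a fitted effect of over 60% in size.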 The settings on record: Transcreener ADP fluorescence polarization; series mostly up to 50 µM. The method in brief:
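Kinase activity was measured as ADP production using Transcreener orange tracer (4 nM) and ADP antibody (1 ug/mL) fluorescence polarization, with ADP calculated from a calibration curve. The 1 h reaction contained 6.25 nM Clk4, 1 uM ATP and 100 uM RS peptide at pH 7.5 with Mg2+.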

The target in experiment [17] is Ubiquitin carboxyl-terminal hydrolase 1 (Homo sapiens) (UniProt O94782). In words: Inhibitors of USP1/UAF1: Pilot qHTS (AID 504865).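 Also: rhodamine fluorescence freed from ubiquitin-rhodamine substrate followed over time; top concentration of the series differs between compounds; % is scaled to controls: 0 for no effect and ±100 for the full control effect; nearly all actives have a fitted effect of over 35% in size.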 The settings on record: purified USP1/UAF1, Ub-rhodamine cleavage fluorescence; series mostly up to 54.9 µM. The gist of the method:
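Deubiquitinase activity followed as kinetic rhodamine fluorescence release from 150 nM Ub-Rho. 1 nM USP1/UAF1 with compound, after 15 min room-temperature preincubation, in HEPES pH 7.8 buffer containing TCEP, EDTA, BSA and Tween-20.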

A short description of experiment [18]: Cell Viability qHTS for small molecule stabilizers of the endoplasmic reticulum resident proteome (AID 1508629). The settings on record: cell viability counter-screen, 100 nM thapsigargin for final 4 h.
Experiment [19] is described as follows: qHTS Assay for Identification of Small Molecule Agonists for Hypoxia Response Element Signaling Pathway (AID 914; active = well fitted activation curve with a large enough effect in the signal ratio, with a control signal flat, not every such curve was filed as active; the % refers to the signal ratio; also: potency is read from the fitted curve at half-maximal effect). The settings on record: ME-180 (cervical carcinoma) HRE-bla reporter, beta-lactamase ratio, CoCl2, 17 h; activation: stronger effect = higher value. The method in brief: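 Read-out: CCF4 FRET ratio of 460nm to 530nm emission (excitation 405nm) after 2.5 hours at room temperature, taken from HRE-bla ME-180 cells that had been exposed to compound and EC50 CoCl2 for 17 hours.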

Experiment [20] deals with Dual specificity protein kinase CLK4 (Homo sapiens) (UniProt Q9HAZ1). In words: qHTS Assay for Inhibitors of CDC-like Kinase 4 (ADP-Glo Assay) (AID 1771). Also: % is scaled to controls: 0 for no effect and ±100 for the full control effect; nearly all actives have a fitted effect of over 70% in size. The settings on record: recombinant CLK4, ADP-Glo luminescence; series mostly up to 80 µM. The method in brief:
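Compounds are pin-transferred onto substrate mix (100 uM RS peptide, 1 uM ATP), then 25 nM Clk4 is added. After 1 hr at room temperature, ADP-Glo reagent runs 45 min, detection reagent 30 min, then luminescence is read.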

Setting [21] is: measured here: cell count channel max response.
[22] abbreviates: measured here: lipid channel max response.

Each structure is given as a SMILES string. Results filed as inconclusive are left out. Active and inactive are the calls of the source. Unless noted, calls follow the shape of the dose curve; as a rule, active = well fitted curve in the direction sought with a large enough effect; inconclusive = small, poorly fitted or top-dose-only effect, or another doubt; inactive = no such curve, though single readings can be large; an effect the other way counts as inactive or inconclusive.

Sequence of Cytochrome P450 1A2 (Homo sapiens) (P05177 whole entry, looked up): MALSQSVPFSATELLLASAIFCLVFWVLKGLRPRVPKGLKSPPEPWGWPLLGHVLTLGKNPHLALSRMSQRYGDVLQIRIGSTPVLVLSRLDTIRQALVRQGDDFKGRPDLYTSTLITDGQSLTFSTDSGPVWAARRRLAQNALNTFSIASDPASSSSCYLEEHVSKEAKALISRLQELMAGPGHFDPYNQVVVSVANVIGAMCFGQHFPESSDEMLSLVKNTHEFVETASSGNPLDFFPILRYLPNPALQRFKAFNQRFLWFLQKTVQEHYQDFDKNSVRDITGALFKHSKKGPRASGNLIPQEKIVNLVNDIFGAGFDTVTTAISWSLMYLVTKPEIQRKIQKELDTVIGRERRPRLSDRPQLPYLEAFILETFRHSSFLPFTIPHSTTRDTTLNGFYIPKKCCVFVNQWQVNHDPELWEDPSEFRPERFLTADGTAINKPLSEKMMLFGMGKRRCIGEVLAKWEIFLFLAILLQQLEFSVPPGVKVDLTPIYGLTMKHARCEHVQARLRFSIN
Sequence of Ubiquitin carboxyl-terminal hydrolase 1 (Homo sapiens) (O94782 whole entry, looked up): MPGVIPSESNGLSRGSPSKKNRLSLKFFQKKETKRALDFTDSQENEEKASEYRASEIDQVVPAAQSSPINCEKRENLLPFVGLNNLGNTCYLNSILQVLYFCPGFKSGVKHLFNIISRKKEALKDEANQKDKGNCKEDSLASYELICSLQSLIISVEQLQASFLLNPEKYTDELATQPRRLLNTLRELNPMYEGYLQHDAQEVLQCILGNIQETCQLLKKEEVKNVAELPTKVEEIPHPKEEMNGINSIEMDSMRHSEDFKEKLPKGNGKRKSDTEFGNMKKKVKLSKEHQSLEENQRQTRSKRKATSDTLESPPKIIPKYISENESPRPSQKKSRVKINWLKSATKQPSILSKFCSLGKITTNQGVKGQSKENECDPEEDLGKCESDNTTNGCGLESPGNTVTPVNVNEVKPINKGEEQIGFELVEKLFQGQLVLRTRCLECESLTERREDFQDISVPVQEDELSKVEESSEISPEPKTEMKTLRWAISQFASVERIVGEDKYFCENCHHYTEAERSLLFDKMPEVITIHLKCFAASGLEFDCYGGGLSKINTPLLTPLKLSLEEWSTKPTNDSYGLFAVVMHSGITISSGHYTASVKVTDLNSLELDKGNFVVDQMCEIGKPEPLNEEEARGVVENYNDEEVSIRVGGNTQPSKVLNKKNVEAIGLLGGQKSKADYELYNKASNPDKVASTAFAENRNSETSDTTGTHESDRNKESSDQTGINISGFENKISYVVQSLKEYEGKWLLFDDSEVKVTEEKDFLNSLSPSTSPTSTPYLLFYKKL
Sequence of Dual specificity protein kinase CLK4 (Homo sapiens) (Q9HAZ1 whole entry, looked up): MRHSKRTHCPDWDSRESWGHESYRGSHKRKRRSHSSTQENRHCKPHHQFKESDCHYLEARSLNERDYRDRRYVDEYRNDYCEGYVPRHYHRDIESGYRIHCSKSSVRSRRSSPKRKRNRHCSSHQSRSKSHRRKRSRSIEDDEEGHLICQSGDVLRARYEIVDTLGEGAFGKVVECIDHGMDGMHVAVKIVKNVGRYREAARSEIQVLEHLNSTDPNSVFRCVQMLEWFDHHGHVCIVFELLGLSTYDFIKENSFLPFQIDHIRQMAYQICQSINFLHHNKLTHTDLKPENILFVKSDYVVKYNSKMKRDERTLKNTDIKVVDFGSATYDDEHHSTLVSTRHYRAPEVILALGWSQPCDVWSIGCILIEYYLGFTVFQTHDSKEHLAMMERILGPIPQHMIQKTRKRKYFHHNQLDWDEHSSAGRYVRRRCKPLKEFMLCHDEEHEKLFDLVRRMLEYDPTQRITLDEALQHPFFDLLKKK
Sequence of Cytochrome P450 3A4 (Homo sapiens) (P08684 whole entry, looked up): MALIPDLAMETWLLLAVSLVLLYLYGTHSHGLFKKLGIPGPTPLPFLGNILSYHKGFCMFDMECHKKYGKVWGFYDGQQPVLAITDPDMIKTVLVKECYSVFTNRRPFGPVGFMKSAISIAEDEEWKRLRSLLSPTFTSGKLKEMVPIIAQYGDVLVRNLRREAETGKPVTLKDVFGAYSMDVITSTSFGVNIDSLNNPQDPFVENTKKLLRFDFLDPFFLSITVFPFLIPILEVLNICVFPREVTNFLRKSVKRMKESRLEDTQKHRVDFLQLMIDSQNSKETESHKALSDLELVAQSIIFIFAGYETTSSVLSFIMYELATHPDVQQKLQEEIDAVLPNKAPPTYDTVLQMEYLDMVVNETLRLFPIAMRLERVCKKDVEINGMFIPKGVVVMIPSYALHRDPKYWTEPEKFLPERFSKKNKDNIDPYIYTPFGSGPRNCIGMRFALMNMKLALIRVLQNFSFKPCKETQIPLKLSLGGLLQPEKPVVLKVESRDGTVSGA
Sequence of 3',5'-cyclic-AMP phosphodiesterase 4B (Homo sapiens) (Q07343 whole entry, looked up): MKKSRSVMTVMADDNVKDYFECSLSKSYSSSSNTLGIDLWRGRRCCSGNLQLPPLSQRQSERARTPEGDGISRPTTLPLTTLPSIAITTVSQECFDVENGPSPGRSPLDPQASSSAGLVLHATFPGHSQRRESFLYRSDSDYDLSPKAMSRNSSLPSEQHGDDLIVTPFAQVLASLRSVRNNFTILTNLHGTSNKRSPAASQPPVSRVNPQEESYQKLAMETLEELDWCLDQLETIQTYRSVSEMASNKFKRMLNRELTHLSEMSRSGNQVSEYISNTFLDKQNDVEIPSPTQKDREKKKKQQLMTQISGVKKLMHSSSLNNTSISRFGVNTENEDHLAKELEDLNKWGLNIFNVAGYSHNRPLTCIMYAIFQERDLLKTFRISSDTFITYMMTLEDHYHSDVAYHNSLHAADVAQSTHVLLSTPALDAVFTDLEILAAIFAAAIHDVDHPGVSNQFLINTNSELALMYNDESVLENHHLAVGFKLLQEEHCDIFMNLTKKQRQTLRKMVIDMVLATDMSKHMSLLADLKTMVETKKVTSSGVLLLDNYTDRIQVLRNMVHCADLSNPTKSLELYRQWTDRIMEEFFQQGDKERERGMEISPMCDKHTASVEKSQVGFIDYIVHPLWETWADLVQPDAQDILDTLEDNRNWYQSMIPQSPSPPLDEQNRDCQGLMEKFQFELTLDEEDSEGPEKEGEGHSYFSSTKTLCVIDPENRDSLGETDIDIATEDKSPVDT
Sequence of Lysosomal acid glucosylceramidase (Homo sapiens) (P04062 whole entry, looked up): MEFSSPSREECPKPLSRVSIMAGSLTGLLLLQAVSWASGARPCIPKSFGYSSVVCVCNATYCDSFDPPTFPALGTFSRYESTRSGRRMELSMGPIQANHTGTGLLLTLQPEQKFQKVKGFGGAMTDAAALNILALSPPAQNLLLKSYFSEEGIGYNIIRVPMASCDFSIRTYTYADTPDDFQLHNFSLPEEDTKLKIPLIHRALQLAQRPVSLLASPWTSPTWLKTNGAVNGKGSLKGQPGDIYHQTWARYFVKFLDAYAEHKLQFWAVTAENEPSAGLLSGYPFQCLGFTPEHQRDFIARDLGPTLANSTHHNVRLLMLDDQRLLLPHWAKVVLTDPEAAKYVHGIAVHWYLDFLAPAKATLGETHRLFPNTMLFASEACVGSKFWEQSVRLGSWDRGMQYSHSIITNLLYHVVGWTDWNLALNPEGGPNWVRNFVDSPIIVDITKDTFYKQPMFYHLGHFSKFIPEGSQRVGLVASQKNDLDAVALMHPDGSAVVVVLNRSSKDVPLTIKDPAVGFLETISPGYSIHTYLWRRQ
Sequence of Glucocorticoid receptor (Homo sapiens) (P04150 whole entry, looked up, the tested form may be a part): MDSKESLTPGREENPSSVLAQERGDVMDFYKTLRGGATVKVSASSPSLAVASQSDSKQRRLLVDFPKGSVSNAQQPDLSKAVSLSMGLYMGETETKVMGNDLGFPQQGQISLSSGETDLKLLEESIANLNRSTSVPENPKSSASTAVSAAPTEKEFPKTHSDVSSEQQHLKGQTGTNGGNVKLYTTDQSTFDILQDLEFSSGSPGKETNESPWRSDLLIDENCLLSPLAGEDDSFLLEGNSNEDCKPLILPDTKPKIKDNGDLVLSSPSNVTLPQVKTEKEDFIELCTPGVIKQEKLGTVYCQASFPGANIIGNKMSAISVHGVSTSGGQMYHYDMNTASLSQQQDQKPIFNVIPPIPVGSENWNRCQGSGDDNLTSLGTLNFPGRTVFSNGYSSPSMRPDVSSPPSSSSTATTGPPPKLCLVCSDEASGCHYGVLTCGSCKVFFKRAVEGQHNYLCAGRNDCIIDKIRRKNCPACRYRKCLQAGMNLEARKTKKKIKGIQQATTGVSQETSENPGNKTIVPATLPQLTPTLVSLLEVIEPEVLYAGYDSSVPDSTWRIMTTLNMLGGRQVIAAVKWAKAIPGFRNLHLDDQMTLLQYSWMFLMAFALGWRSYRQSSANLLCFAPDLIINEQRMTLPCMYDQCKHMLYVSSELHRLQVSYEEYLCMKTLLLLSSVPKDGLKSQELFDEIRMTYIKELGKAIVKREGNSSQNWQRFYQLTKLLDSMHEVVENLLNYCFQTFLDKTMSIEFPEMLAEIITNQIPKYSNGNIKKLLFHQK

Consider `COCCn1c(=O)c(-c2ccc(OC)cc2)nc2cnc(N3CCNCC3)nc21`, for which the Potency in experiment [1] was > 11.4 µM (inactive); in [2], 6.31 µM (active); in experiment [3], > 9.22 µM (inactive); in [4] it was > 46 µM (inactive). Further, in experiment [5], the molecule was called inactive. For the same molecule, the Potency entry in experiment [6], in [7], in experiment [8] and in [9] was “inactive” in each case.

Consider `Cc1nc2cnc(N3CCNCC3)nc2n(Cc2cccs2)c1=O`, for which the Potency was > 11.4 µM (inactive) in experiment [1]; 0.631 µM (active) in experiment [2]; > 9.22 µM (inactive) in experiment [3]; > 46 µM (inactive) in [4]; 3.16 µM (active) in [13]; 25.1 µM (active) in experiment [9]. For the same molecule, the activity change, negative = inhibition was -0.143% (inactive) in experiment [10], 6.53% (inactive) in [11] and 6.29% (inactive) in experiment [14]. Moreover, in experiment [12], the activity, negative = inhibition was 3.44% (inactive). The molecule was called inactive in experiment [5]. Further, the Potency entry in [6], in experiment [7], in experiment [15], in [16], in experiment [17] and in experiment [8] was “inactive” each time. Besides, the max response in [14] (setting [21]) is 24.4%; in [14] (setting [22]), 28.9%; in [18], 3.08% (inactive).

Take `CCNc1ncc2nc(CCc3ccccc3)c(=O)n(-c3ccccc3)c2n1`: the Potency is > 11.4 µM (inactive) in [1]; 1.26 µM (active) in experiment [2]; > 9.22 µM (inactive) in experiment [3]; > 46 µM (inactive) in experiment [4]; 5.01 µM (active) in experiment [13]; 35.5 µM (active) in [9]. Also, the activity change, negative = inhibition in experiment [10] was -30.4% (inactive); in experiment [11] it was -2.92% (inactive). The activity, negative = inhibition in experiment [12] was 16.3% (inactive). Besides, the outcome in experiment [5] was inactive. Besides, the Potency result in experiment [7] and in experiment [8] was “inactive” in each case. Besides, the max response in [18] is 16.3% (inactive).

Turning to `O=c1c(-c2ccccc2)nc2cnc(N3CCNCC3)nc2n1-c1ccccc1`, the Potency in experiment [1] was > 11.4 µM (inactive); in [2] it was 7.94 µM (active); in [3], > 9.22 µM (inactive); in experiment [4], > 46 µM (inactive); in experiment [19] it was 3.16 µM (active). Further, the molecule was classed as inactive in experiment [5]. Also, the Potency result in [6], in [7], in experiment [15], in [20], in experiment [16] and in experiment [17] was “inactive” in each case. Also, the Potency entry in experiment [8] and in [9] was “inactive” in each case.

For `COc1ccc(Oc2ncc3nc(-c4cccs4)c(=O)n(CCC#N)c3n2)cc1`, the values for the Potency in experiment [1], in [3] and in experiment [4] were > 11.4 µM (inactive), > 9.22 µM (inactive) and > 46 µM (inactive), respectively. In addition, the results for the activity change, negative = inhibition in experiment [10], in experiment [11] and in experiment [14] were -1.5% (inactive), -5.68% (inactive) and 2.6% (inactive), respectively. Besides, the activity, negative = inhibition in experiment [12] was -11.5% (inactive). Besides, the molecule was classed as inactive in experiment [5]. Moreover, the Potency result in experiment [6], in experiment [15], in experiment [16], in experiment [17] and in experiment [8] was “inactive” in each case. Also, the max response in experiment [14] (setting [21]) is 10.8%; in [14] (setting [22]), 10.8%; in experiment [18] it was 18.3% (inactive).

The record behind these values is PubChem BioAssay (NCATS).
